Among the test systems are HCT-15 colon; HT29 colon; SNB-75 CNS; SNB-19 CNS; U251 CNS; PC-3 prostate; SK-MEL-5 melanoma; UACC-62 melanoma; LOX IMVI melanoma; SK-MEL-28 melanoma.
Experiment in all cases: NCI-60 one-dose screen, 48 h (100 = growth as untreated, 0 = no growth, -100 = all killed)
Details in all cases: 10 µM

Molecules are shown by their SMILES. About 83,000 compounds went through this panel and 20% of them were active in at least one assay; those are over-represented in the sample as a whole.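 Assay: single dose, 48 h. Readout: percent growth (0 = no net growth; negative = cell death). Active: <10.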 Unmarked numbers belong to inactive results. Active and inactive are the calls of the source.

In the case of `Cc1cnc(C=O)c2cccc([N+](=O)[O-])c12`, the growth in the experiment on HCT-15 colon was 70.7%; with HT29 colon, 79.1%; in the experiment on SNB-75 CNS it was 69.6%; in the experiment with SNB-19 CNS it was 99.2%; in the experiment with U251 CNS, 91.9%; in the experiment with PC-3 prostate it was 79.9%. The growth was 95.5% with SK-MEL-5 melanoma, 103% in the experiment on UACC-62 melanoma, 72.1% with LOX IMVI melanoma and 111% with SK-MEL-28 melanoma.

`COc1ccc(-c2cc(/C=C3\C(=O)Nc4cc(Cl)ccc43)[nH]n2)cc1OC`: the growth with HCT-15 colon is 51.2%; in the experiment on HT29 colon, 32.2%; in the experiment with SNB-75 CNS, 47.1%; with SNB-19 CNS it was 87%; in the experiment with U251 CNS it was 75.7%; in the experiment on PC-3 prostate, 58.5%. Besides, the growth in the experiment with SK-MEL-5 melanoma is 64.8%; in the experiment with UACC-62 melanoma, 56.9%; in the experiment with LOX IMVI melanoma, 52.9%; in the experiment on SK-MEL-28 melanoma it was 74.6%.

Turning to `Cc1cccc2c1O/C(=C\c1ncc([N+](=O)[O-])n1C)C2=O`, the growth is 5.68% (active) with HCT-15 colon; -21% (active) in the experiment on HT29 colon; 8.32% (active) in the experiment on SNB-75 CNS; -5.53% (active) in the experiment with SNB-19 CNS; -17.5% (active) in the experiment with U251 CNS; -22.4% (active) in the experiment with PC-3 prostate. For the same compound, the growth in the experiment with SK-MEL-5 melanoma was -92.2% (active); in the experiment with UACC-62 melanoma, -66.3% (active); in the experiment on LOX IMVI melanoma it was -39.6% (active); with SK-MEL-28 melanoma, -17.8% (active).

In the case of `CCOCC[P+](c1ccccc1)(c1ccccc1)c1ccccc1`, the growth in the experiment on HCT-15 colon was 98.8%; in the experiment on HT29 colon it was 34.2%; in the experiment with SNB-75 CNS, 46.7%; in the experiment with SNB-19 CNS, 48%; with U251 CNS, 38.3%; with PC-3 prostate it was 33.4%. Further, the growth in the experiment with SK-MEL-5 melanoma is 21.6%; with UACC-62 melanoma, 33%; in the experiment on LOX IMVI melanoma, 52.5%; in the experiment with SK-MEL-28 melanoma it was 67.9%.

With `COc1cc(-c2c(C#N)c(N)n3c(nc4ccccc43)c2C#N)cc(Br)c1OC`, the growth with HCT-15 colon is 63.9%; in the experiment with HT29 colon it was 32.1%; with SNB-75 CNS it was -8.28% (active); in the experiment with SNB-19 CNS, 57.4%; in the experiment on U251 CNS, 25.3%; in the experiment with PC-3 prostate, 37.2%. Also, the growth in the experiment with SK-MEL-5 melanoma was 35.8%; in the experiment with UACC-62 melanoma, 55.2%; with LOX IMVI melanoma, 52.9%; in the experiment on SK-MEL-28 melanoma it was 57.5%.

Consider `CN(C)Cc1cccs1`, for which the growth in the experiment with HCT-15 colon was 106%; in the experiment with HT29 colon it was 104%; in the experiment on SNB-75 CNS, 93.9%; in the experiment with SNB-19 CNS it was 98.9%; in the experiment with U251 CNS, 95.9%; in the experiment on PC-3 prostate, 70.3%. For the same compound, the growth in the experiment with SK-MEL-5 melanoma is 90%; with UACC-62 melanoma it was 95.4%; in the experiment with LOX IMVI melanoma, 93.1%; in the experiment on SK-MEL-28 melanoma, 102%.

As to `CC1(C)CNC(=O)N1`, the growth in the experiment on HCT-15 colon is 98.8%; in the experiment with HT29 colon it was 94.6%; in the experiment on SNB-75 CNS it was 94.4%; in the experiment on SNB-19 CNS, 103%; with U251 CNS it was 97.4%; in the experiment on PC-3 prostate it was 93.3%. Also, the growth was 82.6% in the experiment on SK-MEL-5 melanoma, 95.9% in the experiment on UACC-62 melanoma, 107% in the experiment with LOX IMVI melanoma and 114% in the experiment on SK-MEL-28 melanoma.

Turning to `CCOC(=S)Sc1ccc([N+](=O)[O-])cc1[N+](=O)[O-]`, the growth with HCT-15 colon was 82.8%; in the experiment on HT29 colon, 0.214% (active); in the experiment with SNB-75 CNS, 99.5%; in the experiment on SNB-19 CNS, 111%; with U251 CNS it was 90.4%; in the experiment on PC-3 prostate, 83.7%. The growth is 88.4% in the experiment with SK-MEL-5 melanoma, 99% with UACC-62 melanoma, 14.3% in the experiment on LOX IMVI melanoma and 67.5% in the experiment on SK-MEL-28 melanoma.

In the case of `COc1ccc(-c2nnc(SCC(=O)c3ccccc3)o2)cc1`, the growth in the experiment with HCT-15 colon is 96.3%; with HT29 colon, 90.8%; in the experiment on SNB-75 CNS, 92.5%; with SNB-19 CNS, 96.9%; in the experiment on U251 CNS it was 98.1%; in the experiment with PC-3 prostate, 97.1%. For the same compound, the growth in the experiment with SK-MEL-5 melanoma was 92.8%; in the experiment on UACC-62 melanoma, 88.3%; with LOX IMVI melanoma it was 92.8%; with SK-MEL-28 melanoma it was 106%.

Consider `C[N+]1=C(/C=C/c2ccc(I)cc2)C(C)(C)c2ccccc21`, for which the growth was 86.6% with HCT-15 colon; 97.2% in the experiment on HT29 colon; 95.9% in the experiment with SNB-75 CNS; 96.7% with SNB-19 CNS; 40.6% with U251 CNS; 87.3% in the experiment with PC-3 prostate. The growth is 90.4% with SK-MEL-5 melanoma, 95.3% in the experiment with UACC-62 melanoma, 38% in the experiment with LOX IMVI melanoma and 84.7% in the experiment with SK-MEL-28 melanoma.

For the compound `O=CNc1c(Cl)cc2c(c1Cl)Cc1cc([N+](=O)[O-])ccc1-2`, the growth with HCT-15 colon was 29.3%; in the experiment with HT29 colon, 58.4%; in the experiment on SNB-75 CNS, 65.6%; in the experiment on SNB-19 CNS, 87.5%; in the experiment on U251 CNS it was 78.1%; in the experiment with PC-3 prostate, 40.2%. Further, the growth was 5.14% (active) in the experiment on SK-MEL-5 melanoma, 48.8% in the experiment on UACC-62 melanoma, 55.7% in the experiment on LOX IMVI melanoma and 106% in the experiment on SK-MEL-28 melanoma.

As to `C=CCn1c(C)nc2cc(Nc3nc(Nc4ccc5nc(C)n(CC=C)c5c4)c4ccccc4n3)ccc21`, the growth is -76.2% (active) in the experiment with HCT-15 colon; -69.4% (active) with HT29 colon; -96.7% (active) with SNB-75 CNS; -66.1% (active) in the experiment with SNB-19 CNS; -90.7% (active) in the experiment with U251 CNS; -91.7% (active) with PC-3 prostate. Besides, the growth in the experiment with SK-MEL-5 melanoma is -95.2% (active); with UACC-62 melanoma, -83.3% (active); in the experiment with LOX IMVI melanoma it was -83.3% (active); with SK-MEL-28 melanoma, -88% (active).

As to `COc1ccc(S(=O)(=O)Nc2cc(/C=C\c3cc(OC)c(OC)c(OC)c3)ccc2OC)cc1`, the growth in the experiment on HCT-15 colon is 7.86% (active); in the experiment on HT29 colon it was -13.4% (active); with SNB-75 CNS it was -2.76% (active); in the experiment on SNB-19 CNS, 55.1%; in the experiment on U251 CNS, 0.353% (active); in the experiment with PC-3 prostate it was -2.4% (active). For the same compound, the growth in the experiment on SK-MEL-5 melanoma is -20.1% (active); in the experiment with UACC-62 melanoma, 27.8%; in the experiment on LOX IMVI melanoma it was 19.3%; in the experiment with SK-MEL-28 melanoma, 48.8%.

With `COc1ccc(C2C=C(c3ccc(Cl)cc3)N=C3SC=CN32)c(Br)c1` (stereo not given), the growth with HCT-15 colon is 74%; in the experiment with HT29 colon it was 65.2%; with SNB-75 CNS it was 63.6%; with SNB-19 CNS, 66.9%; with U251 CNS, 70.2%; in the experiment with PC-3 prostate, 45.2%. Moreover, the growth was 88.6% with SK-MEL-5 melanoma, 75.2% in the experiment with UACC-62 melanoma, 71.2% with LOX IMVI melanoma and 63.5% in the experiment on SK-MEL-28 melanoma.

The record behind these values is PubChem BioAssay (NCI).
